Screening data (PubChem BioAssay)
The list is not random: actives were taken first. Their share in the collection is about 7.3%.
HCMV inh = inhibitors of human cytomegalovirus | AID 1259415 | activity change, negative = inhibition, % at 57.5 µM | hit rate 4.5% among 410,000 | HFF cells, HCMV-luciferase reporter, 72 h; active compounds read low; in the data active = activity change below about -60%; inconclusive = no clear call, values can overlap the other calls; inactive = above about -39%
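Luciferase read-out from HCMV-luciferase-infected HFFs (MOI 1 PFU/cell) 72 h post infection at 37C; compounds added after 16 h cell attachment; activity normalized between buffer-only basal and Salinomycin (10uM) inhibitor controls.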
HCV inhibitor = inhibitors of hepatitis C virus infection. hit rate 3.4% among 340,000. Potency, µM (series often up to 41.8 µM), inactives show at the top dose activity change, negative = inhibition, usual class: inhibitors. Huh7.5.1 HCVcc-Cre infection, luciferase reporter, 44 h; active = well fitted inhibition curve with a large enough effect; inconclusive = small, poorly fitted or top-dose-only effect, or another doubt; inactive = no such curve, though single readings can be large or run the other way; also: potency is read from the fitted curve at half-maximal effect
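After 44 h co-culture of compound, cells and HCVcc-Cre (~0.5 moi), substrate is added for 15 min at room temperature and luciferase measured over 15 sec. Cells were seeded at 1,000/well and pre-cultured 4 h.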
Vaccinia mCherry = vaccinia inhibition (mCherry reporter); hit rate 0.63% among 310,000; Potency, µM (top dose mostly 36.5 µM), for the others: at the top dose activity change, negative = inhibition, most hits filed as inhibitors; Vaccinia virus mCherry reporter infection, fluorescence; calls by dose curve; tested in A549 cells; also: potency is read from the fitted curve at half-maximal effect; nearly all actives have a fitted effect of over 35% in size
FMDV inh = blocks foot and mouth disease virus. Potency, µM (doses to about 57.9 µM), for the others: at the highest dose activity change, negative = inhibition, actives largely listed as inhibitors. AID 1159524. FMDV antiviral cell-based qHTS. hit rate 1.2% among 410,000; calls by dose curve; tested in HEK293T cells; also: read-out not given here; potency is read from the fitted curve at half-maximal effect; nearly all actives have a fitted effect of over 45% in size
VACV Venus inh = inhibitors of vaccinia virus (Venus reporter); Vaccinia virus Venus reporter expression, fluorescence; Potency, µM (series often up to 36.5 µM), for inactives: top-dose activity change, negative = inhibition, most hits filed as inhibitors; hit rate 0.46% among 330,000; calls by dose curve; tested in A549 cells; also: potency is read from the fitted curve at half-maximal effect; nearly all actives have a fitted effect of over 30% in size
* = called active by the depositor; i = inactive; ? = inconclusive; / = not tested or not shown; + = active, no number; ! = a repeat was not active; [ ] = dose if it differs, or a comment. % is scaled to controls: 0 for no effect and ±100 for the full control effect.

SMILES	HCMV inh	HCV inhibitor	Vaccinia mCherry	FMDV inh	VACV Venus inh
CC1(C)Cc2ccccc2C(/C(=N\Nc2cccc(Cl)c2)C(N)=O)=N1	-101.8*	?	?	?	?
COc1ccc(S(=O)(=O)NCc2ccc(C(=O)NCCN(C)Cc3ccccc3)cc2)cc1	-6.6	/	40.1%	-21.6%	-1.0%
O=C(Nc1ncc(Cc2ccccc2)s1)C1CCN(C(=O)c2ccco2)CC1	/	/	-8.3%	/	-23.0%
COc1ccccc1NC(=O)C1=C(C)Nc2nc(-c3ccco3)nn2C1c1cccc(C)c1 (configuration not stated)	5.6	/	-13.4%	-24.8%	-12.7%
O=C(Nc1ccc(Cl)cc1)c1cc(S(=O)(=O)N2CCOCC2)cs1	?	5.62µM*	/	?	/
CO[C@H]1[C@H](NC(=O)c2ccco2)c2ccccc2C12CCN(Cc1cc(Cl)ccc1O)CC2	/	/	?	-20.6%	-24.1%
CCCCS(=O)(=O)c1oc(-c2ccc(F)cc2)nc1S(=O)(=O)c1ccccc1	-99.4*	/	-19.4%[7.34 µM]	31.6µM*	-16.7%[7.34 µM]
COCCCn1c(=O)c2sccc2n(Cc2cccc(C)c2)c1=O	-0.2	10.1%	/	-13.6%	/
CC(C)[C@H](NC(=O)c1ccccc1)C(=O)Nc1cccc(S(=O)(=O)N2CCOCC2)c1	+	5.6%	i	8.0%	-5.6%
O=C(O)CCCOc1ccc(Cl)cc1Cl	-29.5	-13.3%	+!	-24.8%	?
COCC(=O)N1CC(=O)N2[C@@H](CO)[C@@H](c3ccc(Br)cc3)[C@@H]2C1	-19.8	/	/	/	/
CCCn1c2ccc(F)cc2c2nnc(SCCN3CCCCC3)nc21	-19.0	-19.0%	-6.9%	-20.0%	0.1%
CC1CCCN(Cc2cccc(Oc3ccccc3)c2)C1 (configuration not stated)	-98.1*	-18.0%	i	/	-18.8%
CCOc1cc(/C=N/NC(=O)COc2ccc(Cl)cc2)ccc1OS(=O)(=O)c1ccccc1	32.6	5.01µM*	?	-23.6%	?
CCC[C@H]1[C@@H](NS(=O)(=O)c2ccc(Br)cc2)CC[C@@]23CCCN2C(=O)CCC[C@@H]13	29.0	/	/	/	/
CC1(C)c2ccccc2-c2nc3ccccc3cc2C1O (configuration not stated)	8.2	15.9%	-26.7%	35.3%	7.9%
Cc1ccc(Oc2nc3c(c(=O)n(Cc4ccccc4)c(=O)n3C)n2C)cc1C	1.0	/	i	14.1µM*	-4.1%
CN(C)c1ccc(/C=C/c2ccnc3c(N)cccc23)cc1	/	/	-17.9%	/	-11.7%
c1ccc(Cc2nnc3sc(-c4cccnc4)nn23)cc1	-62.6*	4.2%	/	20.1%	/
CCNc1ncc2nc(CCc3ccccc3)c(=O)n(C[C@H]3CCCO3)c2n1	/	/	/	9.5%	/
CCCCN1CC(COCc2ccccc2)Oc2cccc(Oc3ccc(SC)c(C)c3)c2S1(=O)=O (configuration not stated)	-80.0*	/	/	/	/
Cc1ccccc1NC(=O)COC(=O)c1ccccc1OCC(=O)Nc1ccc(Br)cc1	/	/	-13.6%	/	-22.8%
COc1ccc(C(=O)Oc2c(CN3CCOCC3)cc(Cl)c3cccnc23)cc1	-75.1*	12.6µM*	/	-24.5%	?
COc1cccc(/C=N/NC(=O)c2ccncc2)c1OC(=O)c1ccc(Br)cc1	/	?	4.47µM*	-15.4%	-28.8%
CC1CC(C)CN(c2oc(-c3ccc(OCc4ccccc4Cl)cc3)nc2C#N)C1 (configuration not stated)	/	/	25.7%	/	-10.0%
SMILES	HCMV inh	HCV inhibitor	Vaccinia mCherry	FMDV inh	VACV Venus inh
Cc1ccc(NC(=O)C2CCN(c3cnccn3)CC2)cc1	20.0	-1.7%	/	-13.9%	/
Oc1ccc(NCc2ccccc2OCc2ccc(Cl)cc2)cc1	-71.6*	/	1.9%[7.34 µM]	-10.4%	-9.2%[7.34 µM]
CCOC(=O)COc1ccc(S(=O)(=O)NCc2ccncc2)cc1	-18.9	14.0%	-12.1%	/	-13.6%
Cc1cc(C)n2nc(SCc3cccc(S(=O)(=O)N(C)C)c3)nc2n1	-38.8	?	i	?	-15.3%
Cc1ccc(NC(=O)CSc2nc3ccccc3nc2Cc2ccccc2)c(C)c1	0.3	/	-1.1%	-11.7%	-2.6%
O=C(Nc1ccccc1F)C(Cc1ccccc1)N1Cc2ccccc2C1=O (configuration not stated)	-12.8	/	-13.4%	5.8%	-6.5%
O=C(NCCN1CCOCC1)c1ccccc1N1C(=O)[C@@H]2Cc3c([nH]c4ccccc34)C(c3ccc(F)cc3)N2C1=O (some centres not stated)	-74.7*	-18.0%	-8.9%	-19.0%	1.7%
CCOC(=O)C1CCCN(C(=O)c2ccc3c(c2)N(Cc2ccc(Cl)cc2)C(=O)c2ccccc2S3=O)C1 (configuration not stated)	-6.6	/	-20.6%	-13.2%	-17.6%
CCCCN1CC(COCc2ccccc2)Oc2cccc(Oc3ccc(OC)cc3)c2S1(=O)=O (configuration not stated)	3.3	?	-28.0%	43.1%	-19.3%
COc1ccc(C)cc1N(C)C(=O)c1sc2nc3n(c(=O)c2c1C)CCCCC3	-1.7	/	-13.9%	-8.2%	-12.3%
NC1=NC[C@H](c2ccccc2)N1CCc1cc(C(F)(F)F)cc(C(F)(F)F)c1	-70.7*	?	10µM*	?	10µM*
CC(=O)Nc1cc(OC(C)=O)c2nonc2c1OC(C)=O	-103.6*	?	7.94µM*	?	7.94µM*
O=C(CCl)N(CCCNC(=O)C(F)(F)F)c1ccc([N+](=O)[O-])cc1	-100.6*	?	i[7.34 µM]	20µM*	-9.0%[7.34 µM]
c1cc(Nc2ncnc3sccc23)cc(-c2nnc3n2CCCCC3)c1	-32.9	10µM*	/	-23.3%	/
Clc1ccc2c(N3CCNCC3)ccnc2c1	-108.6*	-0.1%	-12.0%	1.1%	-10.8%
CCC/C(=C1/c2ccccc2C(=O)N1c1ccccc1)c1ccc2[nH]ccc2c1	53.1	?	-26.4%	0.0%	-26.8%
CCn1nc(C)c2c(-c3ccccc3)cc(=O)n(C(C)C(=O)NCc3ccccc3OC)c21 (configuration not stated)	-15.7	/	-10.9%	?	1.5%
O=c1[nH]c2ccccc2n1C1CCN(C(c2cccs2)c2nnnn2Cc2ccccc2)CC1 (configuration not stated)	-95.9*	/	-6.9%	-4.8%	?
CCCCCCn1c(NCC)nc2c1c(=O)n(C)c(=O)n2C	-88.5*	5.62µM*	/	?	?
O=S(=O)(NCCN1CCOCC1)c1ccc(Cl)s1	-39.6	9.2%	i	7.8%	-3.4%
CN1CCN(S(=O)(=O)c2ccc(SCCOc3ccccc3)nc2)CC1	29.0	-18.5%	-13.9%	-20.1%	-11.0%
